In PubChem BioAssay (Tox21):
Results filed as inconclusive are left out. Where a call stands in place of a potency, no number is given. The source made the active and inactive calls. The call rests on the fitted dose curve; in most records, active means well fitted inhibition curve with a large enough effect in the signal ratio in the repeat runs, with a control signal flat; inconclusive means weak or mixed curves, or effect the other way; inactive means flat fitted curve, though single readings scatter; the % refers to the signal ratio.

Target: D(2) dopamine receptor (Homo sapiens) (UniProt P14416)
Sequence (P14416 whole entry, looked up): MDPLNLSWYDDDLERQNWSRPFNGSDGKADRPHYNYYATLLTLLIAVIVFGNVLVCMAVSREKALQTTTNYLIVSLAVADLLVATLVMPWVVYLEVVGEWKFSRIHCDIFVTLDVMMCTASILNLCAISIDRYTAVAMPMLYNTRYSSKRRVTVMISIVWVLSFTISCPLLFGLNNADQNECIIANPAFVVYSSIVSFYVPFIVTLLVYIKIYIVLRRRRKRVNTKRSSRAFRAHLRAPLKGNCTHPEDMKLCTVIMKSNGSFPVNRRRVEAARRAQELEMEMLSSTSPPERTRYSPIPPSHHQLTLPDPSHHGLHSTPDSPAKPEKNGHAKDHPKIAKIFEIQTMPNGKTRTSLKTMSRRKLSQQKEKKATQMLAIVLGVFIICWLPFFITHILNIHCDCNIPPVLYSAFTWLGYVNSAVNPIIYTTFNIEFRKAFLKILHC
Assay: Dopamine D2 receptor (DRD2) small molecule antagonists, cell-based qHTS assay (AID 1963595)
Conditions: HEK293-DRD2 cAMP HTRF antagonist mode; series mostly up to 92.4 µM
Excerpt: National Center for Advancing Translational Sciences [NCATS]
Division of Preclinical Innovation [DPI]
U.S. Environmental Protection Agency [EPA]
National Institutes of Environmental Health Sciences [NIEHS]
National Toxicology Program [NTP]
U.S. Food and Drug Administration [FDA]
DRD2 is the D2 subtype of the dopamine receptor, which is coupled to Gi subtype of G protein-coupled receptor. This G protein-coupled receptor inhibits adenylyl cyclase activity. The DRD2-HEK293 cell line stably expressing D2 dopamine receptor can be used for screening agonists and antagonists of interactions between D2 and its ligands. The Hek293-DRD2 cAMP assay is based on HTRF technology. It measures changes of cAMP accumulation in response to Gi coupled GPCR activation or inhibition.
Tox21 Assay Protocol Summary:
DRD2-Hek293 cells were dispensed at 600 cells/3uL/well in 1536-well white plates using a Multidrop Dispenser. After the assay plates were incubated at a 37 C/5% CO2 incubator for 24 h, 1 uL of Ro20-1724 at final concentration of 0.1 mM was transferred to the assay plate by a Flying Reagent Dispenser. Following Ro20-1724 addition, 23 nL of compound dissolved in DMSO, positive controls or DMSO only was added to the assay plates via Wako pintool station. The assay plates were incubated at room temperature for 10 min. Next, 1 uL of mixture of NKH477 (final concentration at 200 nM) and quinpirole (final concentration at 12 nM) was added into the plates. After the assay plates were incubated at room temperature for an additional 30 min, 2.5 ul/well of cAMP-d2 and 2.5 ul/well of anti-cAMP-cryptate were added respectively into the assay plates using a Flying Reagent Dispenser. The plates were incubated at room temperature for 1 h. The fluorescence intensity in the plates was measured at 340 nm excitation and 665 & 620 nm emission by an Envision plate reader.

| Structure (SMILES) | Potency |
| --- | --- |
| C=C(C)[C@@H]1CCC2=CCC[C@@H](C)[C@]2(C)C1 | inactive |
| O=C(c1ccccc1O)c1ccccc1O | inactive |
| Nc1nccs1 | inactive |
| COc1ccc(C#N)cc1 | inactive |
| CC(C)c1ccc(S(=O)(=O)O)cc1 | inactive |
| C=CCOCC(CC)(CO)COCC=C | inactive |
| Fc1c(F)c(F)c(Br)c(F)c1F | inactive |
| BrC1CCC(Br)C(Br)CCC(Br)C(Br)CCC1Br (stereo not given) | inactive |
| O=Cc1ccc([N+](=O)[O-])cc1 | inactive |
| CCC(C)=O | inactive |
| CC(C)(C)NC[C@H](O)COc1nsnc1N1CCOCC1 | inactive |
| CCCCCCS | inactive |
| CCCSSCCC | inactive |
| CCCCCCCCCCC | inactive |
| OCCC(F)(F)C(F)(F)C(F)(F)C(F)(F)C(F)(F)C(F)(F)F | inactive |
| c1ccc2c(c1)ccc1ncccc12 | inactive |
| Cc1cccc2c1ccc1ccccc12 | inactive |
| Cc1cc(CCC(=O)OCCOCCOCCOC(=O)CCc2cc(C)c(O)c(C(C)(C)C)c2)cc(C(C)(C)C)c1O | inactive |
| CCOC(OCC)C(=O)c1ccccc1 | inactive |
| N[C@H](Cc1c[nH]c2ccccc12)C(=O)O | inactive |

| Structure (SMILES) | Potency |
| --- | --- |
| O=C(O)CCc1ccccc1 | inactive |
| C=CCOCC(O)CO (stereo not given) | inactive |
| CCO[Si](CCCN=C=O)(OCC)OCC | inactive |
| CCCCNc1ccccc1 | inactive |
| C=C(C)[C@@H]1CCC2=CC(=O)C[C@@H](C)[C@]2(C)C1 | inactive |
| CCCN1C=CN(C)C1 | inactive |
| CC(=O)O[C@@H]1CC2C3CCc4cc(OC(=O)c5ccccc5)ccc4C3CCC2(C)[C@H]1OC(C)=O (stereo not given in full) | inactive |
| CCCCOCCOCCOCCCC | inactive |
| C1CN(CCOCCN2CCOCC2)CCO1 | inactive |
| Cc1ccccc1S(N)(=O)=O | inactive |
| Cn1ccnc1 | inactive |
| CCCC(=O)Nc1ccc(O)c(C(C)=O)c1 | inactive |
| C1CCC2OC2C1 (stereo not given) | inactive |
| CC(C)(O)C#CC(C)(C)O | inactive |
| CCSC(=O)N(CC)CC | inactive |
| CCCCCCCCCCCC(=O)OC[C@@H](O)[C@H]1OC[C@H](OCCO)[C@H]1OCCO | inactive |
| CCN(CC)C(=O)C1CN2CCc3cc(OC)c(OC)cc3C2CC1OC(C)=O (stereo not given) | inactive |
| CCN(C=O)CC | inactive |
| CCCCCCCCCCCCCCC(=O)O | inactive |
| N#CCN(CC#N)CCN(CC#N)CC#N | inactive |
